# Mcl1 Bid PPI: Mcl-1/Bid binding inhibitors, primary screen, biochemical, TR-FRET, 1536-well; TR-FRET Mcl-1/Bid-Dy647 peptide binding; 220,000 compounds, 0.97% hits; inhibition, % at 21.7 µM;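 active means compounds that cut the binding signal by more than half at the single screening dose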;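 further: His-tagged Mcl-1 with europium anti-His antibody binding Bid BH3 peptide; 0% = Mcl-1 plus peptide wells and 100% = peptide-only wells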
# Mcl1 Noxa PPI: Mcl-1/Noxa binding inhibitors, primary screen, biochemical, TR-FRET, 1536-well; TR-FRET Mcl-1/Noxa peptide binding, 2 h; inhibition, % at 21.7 µM; 220,000 compounds, 1.5% hits; AID 1022, 2008;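 active means compounds that cut the protein-peptide binding signal by more than 50% relative to plate controls in a single-dose test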;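 further: His-tagged Mcl-1 with rhodamine Noxa BH3 peptide and terbium anti-His antibody; 0% = Mcl-1 plus Noxa peptide wells and 100% = peptide-only wells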
# BCLXL inh: inhibitors of human Bcl-xL, primary screen, biochemical, fluorescence polarization, HTS | inhibition, % at 10.9 µM | GST-Bcl-xL / FITC-Bim BH3 peptide fluorescence polarization | Bcl-2-like protein 1 (Homo sapiens), Q07817 | AID 2129, 2009 | 320,000 compounds, 0.7% hits;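 active means inhibition above the mean of all tested compounds plus 3 SD, cutoff set per campaign, cut at about 30% in these data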;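 further: 0% = DMSO wells and 100% = unlabeled Bim-BH3 peptide competitor; inhibitors lower millipolarization by displacing the labeled peptide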
# Target sequence (Q07817 whole entry, looked up): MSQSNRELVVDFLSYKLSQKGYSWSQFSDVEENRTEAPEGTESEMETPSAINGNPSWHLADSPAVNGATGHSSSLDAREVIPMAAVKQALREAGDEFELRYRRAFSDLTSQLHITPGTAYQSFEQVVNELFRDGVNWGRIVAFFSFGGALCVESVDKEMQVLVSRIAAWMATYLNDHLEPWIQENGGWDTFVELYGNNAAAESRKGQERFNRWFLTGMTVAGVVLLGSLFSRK
# GLD-1 TGE inh: GLD-1/TGE RNA complex disruptors, primary screen, biochemical, fluorescence polarization. inhibition, % at 5.96 µM. purified GLD-1 + fluorescein TGE RNA. 320,000 compounds, 0.44% hits;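 active means percent inhibition above a per-plate cutoff, the plate mean of test compounds plus 3 SD, cut at about 30% in these data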;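 further: 0% = DMSO wells with GLD-1 and probe and 100% = wells lacking GLD-1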
# Target sequence (Q17339 whole entry, looked up): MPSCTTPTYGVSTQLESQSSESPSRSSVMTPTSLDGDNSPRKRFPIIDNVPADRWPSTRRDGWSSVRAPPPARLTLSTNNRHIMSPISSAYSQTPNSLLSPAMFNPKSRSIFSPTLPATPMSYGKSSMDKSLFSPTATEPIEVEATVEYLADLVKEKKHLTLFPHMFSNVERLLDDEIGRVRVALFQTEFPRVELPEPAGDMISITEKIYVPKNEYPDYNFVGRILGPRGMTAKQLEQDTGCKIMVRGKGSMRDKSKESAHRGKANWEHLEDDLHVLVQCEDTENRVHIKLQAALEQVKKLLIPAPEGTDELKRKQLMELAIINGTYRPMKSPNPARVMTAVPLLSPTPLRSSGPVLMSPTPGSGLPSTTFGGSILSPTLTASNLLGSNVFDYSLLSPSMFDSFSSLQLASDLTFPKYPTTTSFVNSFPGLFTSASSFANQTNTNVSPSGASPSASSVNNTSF
# MCL1-BIM inh: inhibitors of MCL1 binding to BIM-BH3, primary screen, biochemical, fluorescence polarization | Induced myeloid leukemia cell differentiation protein Mcl-1 (Homo sapiens), Q07820 | inhibition, % at 10.9 µM | 320,000 compounds, 0.68% hits | GST-MCL1 / FITC-Bim-BH3 fluorescence polarization | AID 2057, 2009;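 active means inhibition above the mean inhibition of all tested compounds plus 3 SD, set per campaign, cut at about 40% in these data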;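 further: 0% = DMSO wells and 100% = unlabeled Bim-BH3 peptide control; higher means more loss of mP so more displacement of Bim peptide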
# Bim-Mcl-1: inhibitors of Bim peptide binding to Mcl-1, primary screen, biochemical, bead-based flow cytometry, multiplex; Induced myeloid leukemia cell differentiation protein Mcl-1 (Homo sapiens), Q07820; Bim peptide-Mcl-1 binding; inhibition, % at 10 µM; 190,000 compounds, 0.1% hits; in the data active means inhibition above about 40%;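 further: 0% = no compound tracer wells and 100% = peptide blocker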
# Bcl-xL conf: Bcl-xL inhibitors blocking Bim BH3 binding, confirmation, counter-screen for MCL1 inhibitor project, biochemical, fluorescence polarization; shares compounds with MCL1-BIM inh; GST-Bcl-xL / FITC-Bim BH3 peptide FP binding; inhibition, % at 10.9 µM; 1,700 compounds, 54% hits; AID 2166, 2009;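 active means inhibition above a cutoff equal to the mean inhibition of all tested compounds plus 3 SD, cut at about 30% in these data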;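 further: 0% = DMSO wells and 100% = unlabeled Bim BH3 control peptide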
# MCL1 inh confirm: inhibitors of MCL1 binding to BIM-BH3, confirmation, biochemical, fluorescence polarization, triplicate | shares compounds with MCL1-BIM inh | GST-MCL1 / FITC-Bim-BH3 fluorescence polarization | inhibition, % at 10.9 µM | 1,700 compounds, 61% hits | AID 2168, 2009;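 active means inhibition above the average of all tested compounds plus 3 SD, cut at about 40% in these data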;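 further: 0% = DMSO wells and 100% = unlabeled Bim-BH3 control peptide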
# * hit, by the source's call; · = no result shown; + = active, no number. This is a sample that favours compounds with a hit; in the whole collection about 2.3% have one here.
SMILES,Mcl1 Bid PPI,Mcl1 Noxa PPI,BCLXL inh,GLD-1 TGE inh,MCL1-BIM inh,Bim-Mcl-1,Bcl-xL conf,MCL1 inh confirm
CCOc1cc(/C=C2\COc3ccccc3C2=O)cc(Br)c1OCC(=O)N(C)C,·,·,4.8,3.3,5.4,·,·,·
Cc1ccc(N2C(=O)C(Cl)=C(N3CCCCCC3)C2=O)c(C)c1,·,·,-5.4,-2.9,-0.5,·,·,·
O=C(c1cc2c(s1)CCCC2)N1CCN(Cc2ccc3c(c2)OCO3)CC1,24.3,10.3,6.2,-4.3,5.8,1.0,·,·
NS(=O)(=O)c1ccc(CNC(=O)c2ccc(NS(=O)(=O)c3cccs3)cc2)cc1,·,·,·,2.9,·,·,·,·
CC(C)(C)NC(=O)CN(Cc1ccco1)C(=O)CCC(=O)Nc1nccs1,·,·,7.0,0.3,6.9,·,·,·
Cn1c(=O)c(N)c2c3c(c(Br)ccc31)C(=O)c1ccccc1-2,12.1,-4.6,+,+,+,·,+,+
CC1CC(C)(C)CC2(C1)NC(=O)N(CC(=O)Nc1ccc(N3CCCCC3)cc1)C2=O (stereo unspecified),·,·,4.2,3.8,4.8,·,·,·
Cc1ccc(NC(=O)CN2C(=O)N/C(=C/c3cccn3-c3ccc(C(=O)O)cc3)C2=O)cc1,44.4,102.1*,27.1,5.4,79.1*,9.0,41.3*,85.1*
Cc1ccc(N(CC(=O)NCc2ccccc2)C(=O)c2csnn2)cc1,·,·,3.3,-6.9,5.6,·,·,·
O=C1CC(c2ccc(O)c(O)c2)Oc2c1ccc(O)c2O (stereo unspecified),-86.4,106.2*,15.3,5.8,70.3*,·,20.4,77.7*
COc1cc2c(ccc3cc(OC)c(OC)c(O)c32)cc1O,-21.3,107.3*,20.7,4.5,78.2*,·,29.2,82.3*
O=C(CN1CCN(S(=O)(=O)c2ccccc2F)CC1)Nc1ccnn1C1CCCC1,·,·,-5.7,8.7,-1.7,·,·,·
O=C(CSc1nc(-c2ccccc2)cc(=O)[nH]1)N1CCOCC1,-0.5,23.4,5.7,9.6,48.3*,-5.0,10.3,2.7
Cc1cc(-c2nc3c4c5c(sc4[nH]c(=O)n3n2)CCC5)c(C)o1,73.1*,101.1*,25.2,-2.3,75.6*,1.0,28.2,70.3*
CC(C)C[C@H]1C(=O)N2CCC[C@H]2[C@]2(O)O[C@](NC(=O)[C@@H]3C=C4c5cccc6[nH]c(Br)c(c56)CC4N(C)C3)(C(C)C)C(=O)N12 (stereo partly specified),5.6,18.2,86.7*,95.1*,110.6*,0.0,23.9,28.4
C=CCn1c(SCC(=O)c2ccc(O)c(O)c2)nnc1-c1cccnc1,-35.9,58.0*,9.1,3.7,40.8*,·,12.1,47.2*
Cc1ccc(S(=O)(=O)N2CCN(C(=O)c3sccc3-c3ccccc3)CC2)cc1,·,·,1.1,2.8,3.2,·,·,·
CCOC(=O)CNc1c(-c2ccccc2)nc2ccc(Cl)cn12,-14.9,17.7,2.2,12.7,0.4,2.0,·,·
CC(=O)c1c(Cl)nc2cccc3c2c1-c1ccccc1C3=O,·,·,54.2*,26.8,59.5*,·,39.9*,36.9
CC1(OC(=O)c2cnc3ccccc3n2)C(=O)C=C2C=C(C3CC3)OC=C2C1=O (stereo unspecified),·,·,117.6*,113.8*,129.8*,·,80.7*,117.3*
COc1ccc(/C=C2\CCCc3c2nc2ccccc2c3C(=O)O)cc1OC,-24.8,29.7,144.9*,119.9*,159.1*,·,170.0*,190.6*
Cc1ccc(Nc2nc(N)c([N+](=O)[O-])c(NCc3ccccc3)n2)cc1,-1.8,2.6,4.2,7.7,0.0,·,·,·
COc1ccc(OC)c2nc3c(cc12)CCC3,·,·,52.5*,32.5*,52.9*,·,9.6,5.2
CC(OC(=O)c1ccc(Cl)nc1)C(=O)NCc1ccc2c(c1)OCO2 (stereo unspecified),·,·,-2.5,0.5,-4.4,·,·,·
CC1OC2(C)OC(=N)C1(C#N)C(C#N)(C#N)C2c1ccccc1 (stereo unspecified),-37.9,20.1,55.3*,66.0*,86.7*,-6.0,11.1,7.4
SMILES,Mcl1 Bid PPI,Mcl1 Noxa PPI,BCLXL inh,GLD-1 TGE inh,MCL1-BIM inh,Bim-Mcl-1,Bcl-xL conf,MCL1 inh confirm
O=C(CN1C(=O)/C(=C2/SC(=S)N(CCS(=O)(=O)O)C2=O)c2ccccc21)Nc1cccc(C(F)(F)F)c1,·,·,·,1.6,·,·,·,·
O=C(c1ccc(Cl)cc1)C1C2C(=O)N(c3ccccc3)C(=O)C2C2CCCN21 (stereo unspecified),-80.5,6.8,·,·,·,1.0,·,·
COc1ccc(C(=O)Nc2ccc(S(=O)(=O)Nc3nccc(C)n3)cc2)cc1[N+](=O)[O-],·,·,-4.1,-3.4,-6.8,·,·,·
O=C(NCCNC(=O)c1cccnc1)c1ccc(Br)cc1,·,·,4.6,4.5,7.0,·,·,·
CSc1nnc(-c2ccco2)c(-c2ccco2)n1,27.0,78.4*,23.9,5.1,42.5*,-1.0,25.6,55.6*
CCc1cc(=O)oc2cc(C)cc(OC(C)C(=O)NCCCn3ccnc3)c12 (stereo unspecified),·,·,-1.8,-4.8,0.3,·,·,·
O=C(CCc1ccc(S(=O)(=O)N2CCOCC2)cc1)N/N=C/c1ccc(O)c(O)c1O,4.2,73.0*,15.6,11.0,46.2*,0.0,23.4,58.7*
Fc1ccc(NCc2cccnc2)cc1F,32.8,15.1,63.5*,24.0,70.9*,-1.0,69.8*,90.5*
CCCC1=NN2C(=N)/C(=C\c3ccc(SCc4ccco4)o3)C(=O)N=C2S1,49.0,83.6*,70.0*,23.7,79.7*,2.0,6.7,26.2
NNC(=O)c1c(O)c2cccc3c2n(c1=O)CCC3,·,·,-11.3,0.0,-6.7,·,·,·
Cc1ccc(-c2nnn(CCC(=O)N3CCCCC3C)n2)cc1 (stereo unspecified),-37.4,5.6,1.1,-0.8,3.4,-8.0,·,·
C/C(=N/NC(=O)C1CCCC1)c1ccc(NC(=O)C(F)(F)F)cc1,·,·,-2.8,-1.5,-4.8,·,·,·
NS(=O)(=O)c1ccc(CNC(=O)c2cc(=O)c3cc(Cl)ccc3o2)cc1,·,·,11.9,-0.2,11.0,·,·,·
Nc1ncc(N=Nc2cc(C(=O)O)ccc2Cl)s1,-65.0,66.9*,16.7,3.9,44.9*,·,36.1*,82.1*
COc1ccc(C(=O)Oc2ccc(/C=N/NC(=O)c3ccccc3OC)cc2[N+](=O)[O-])cc1,31.1,36.7,-1.6,3.2,-2.3,-2.0,·,·
